Measured values reported in PubChem BioAssay (NCATS).
Inconclusive results are not listed. The source made the active and inactive calls. Calls come from the whole dose curve; as a rule, active = well fitted curve in the direction sought with a large enough effect; inconclusive = small, poorly fitted or top-dose-only effect, or another doubt; inactive = no such curve, though single readings can be large or run the other way.

Experiment: qHTS Assay for Identifying Gametocytocidal Compounds (AID 743244);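 for max response: actives lower the fluorescent signal which means gametocytes are killed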
Settings: P. falciparum 3D7 stage III-V gametocytes, alamarBlue, 72 h; max response: stronger effect = lower value
Procedure, shortened: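 Compounds are pinned into medium, gametocytes (stage III–V, 3D7, 20,000 cells/well) added, and plates held 72 h at 37 °C in 5% CO2. AlamarBlue follows for 24 h before fluorescence reading.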
% is set by controls: 0 for no effect and ±100 for the full control effect; potency is the fitted concentration of half-maximal effect.

Which max response does the source give for `CCN(CCCc1ccccc1)CCCc1ccccc1` here?
The max response was 0.141% (inactive).

With `CN(C)CCOc1ccccc1Cc1ccccc1` as the compound, how does the max response read?
The max response was -21.1% (inactive).

For `Cc1ccnc(NS(=O)(=O)c2ccc(N)cc2)n1`, which max response is on record?
The max response was 9.97% (inactive).

Which max response does the source give for `C[C@@H]1C[C@H]2[C@@H]3C[C@H](F)C4=CC(=O)C(Cl)=C[C@]4(C)[C@@]3(F)[C@@H](O)C[C@]2(C)[C@@]1(O)C(=O)CO` here?
Its max response is 5.34% (inactive).

With `C[C@H](O)C(=O)Nc1c(I)c(C(=O)NC(CO)CO)c(I)c(C(=O)NC(CO)CO)c1I` as the compound, how does the max response read?
Its max response is 9.34% (inactive).

Which max response does the source give for `Cc1c(C)n(CCN(C)C)c2ccc(C(=O)OCCN(C)C)cc12` here?
The max response was 8.04% (inactive).

For `CC(=O)OCC(=O)[C@@]12OC(C)(C)O[C@@H]1C[C@H]1[C@@H]3C[C@H](F)C4=CC(=O)C=C[C@]4(C)[C@@]3(F)[C@@H](O)C[C@@]12C`, which max response is on record?
Its max response is 1.24% (inactive).

Which Potency does the source give for `CCCCCCCCCCCCCCCC[N+](C)(C)CC` here?
The Potency was 14.1 µM (active).

For `C[C@]12CC[C@H]3[C@@H](CCC4=CC(=O)CC[C@@]43C)[C@@H]1CC[C@@H]2C(=O)CO`, which max response is on record?
Its max response is 8.05% (inactive).

With `C[C@]12CC[C@@H]3c4ccc(O)cc4CC[C@H]3[C@@H]1C[C@@H](O)[C@@H]2O` as the compound, how does the max response read?
Its max response is 5.6% (inactive).

Which max response does the source give for `Cc1c(C(C)C)c(=O)n(-c2ccccc2)n1C` here?
The max response was 39.2% (inactive).

Which max response does the source give for `CC(C)(CO)[C@@H](O)C(=O)NCCCO` here?
The max response was 14.7% (inactive).

Which max response does the source give for `CCCCCCCCCCCCCCCCOP(=O)([O-])OCC[N+](C)(C)C` here?
The max response was -10.8% (inactive).

For `C#C[C@]1(O)CC[C@H]2[C@@H]3CCc4cc(OC5CCCC5)ccc4[C@H]3CC[C@@]21C`, which max response is on record?
Its max response is 6.16% (inactive).

With `COc1cc(N)c(Cl)cc1C(=O)NC1CCN(CCCOc2ccc(F)cc2)CC1OC` (centres undefined) as the compound, how does the max response read?
The max response was -0.854% (inactive).

With `COc1cc(OC)cc(OC)c1` as the compound, how does the max response read?
Its max response is 0.294% (inactive).

With `c1ccc(OCc2ccc(CCCN3CCOCC3)cc2)cc1` as the compound, how does the max response read?
Its max response is -2.94% (inactive).

For `C[C@H]1[C@H](NC(=O)/C(=N/OC(C)(C)C(=O)O)c2csc(N)n2)C(=O)N1S(=O)(=O)O` (stereo in doubt), which max response is on record?
Its max response is -0.904% (inactive).

For `CC(=O)N(O)CCCCCNC(=O)CCC(=O)N(O)CCCCCNC(=O)CCC(=O)N(O)CCCCCN`, which max response is on record?
Its max response is 17.5% (inactive).

For `CCCCCCC[N+](CC)(CC)CCCCc1ccc(Cl)cc1`, which Potency is on record?
Its Potency is 3.55 µM (active).

For `CCCCCC=CCC=CCCCCCCCC(=O)OCC`, which max response is on record?
The max response was 0.796% (inactive).

For `CO/N=C1\CN(c2nc3c(cc2F)c(=O)c(C(=O)O)cn3C2CC2)CC1CN` (centres undefined), which max response is on record?
Its max response is -1.09% (inactive).

For `CC(C)=CCC1C(=O)N(c2ccccc2)N(c2ccccc2)C1=O`, which max response is on record?
The max response was -12.9% (inactive).

Which Potency does the source give for `Oc1ccc(Cl)c2cccnc12` here?
Its Potency is 7.94 µM (active).
